Publication PMC4336329 (PLoS ONE, 2015)
Hit rate of the full screen: of about 310,000 compounds, about 14,000 (4.5%) showed an effect of 50% or more. Effects have a minus sign here. This is one part of a sample in which strong results are shown more often than they occur.

target: human ether-à-go-go-related gene (hERG) potassium channel (human, UniProt Q12809); test: primary screen, population patch clamp on CHO cells stably expressing hERG; higher = less effect of the substance
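Further: peak tail current of the secondary pulse compared with the same well before compound.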

Chain of human ether-à-go-go-related gene (hERG) potassium channel (Q12809 whole entry, looked up): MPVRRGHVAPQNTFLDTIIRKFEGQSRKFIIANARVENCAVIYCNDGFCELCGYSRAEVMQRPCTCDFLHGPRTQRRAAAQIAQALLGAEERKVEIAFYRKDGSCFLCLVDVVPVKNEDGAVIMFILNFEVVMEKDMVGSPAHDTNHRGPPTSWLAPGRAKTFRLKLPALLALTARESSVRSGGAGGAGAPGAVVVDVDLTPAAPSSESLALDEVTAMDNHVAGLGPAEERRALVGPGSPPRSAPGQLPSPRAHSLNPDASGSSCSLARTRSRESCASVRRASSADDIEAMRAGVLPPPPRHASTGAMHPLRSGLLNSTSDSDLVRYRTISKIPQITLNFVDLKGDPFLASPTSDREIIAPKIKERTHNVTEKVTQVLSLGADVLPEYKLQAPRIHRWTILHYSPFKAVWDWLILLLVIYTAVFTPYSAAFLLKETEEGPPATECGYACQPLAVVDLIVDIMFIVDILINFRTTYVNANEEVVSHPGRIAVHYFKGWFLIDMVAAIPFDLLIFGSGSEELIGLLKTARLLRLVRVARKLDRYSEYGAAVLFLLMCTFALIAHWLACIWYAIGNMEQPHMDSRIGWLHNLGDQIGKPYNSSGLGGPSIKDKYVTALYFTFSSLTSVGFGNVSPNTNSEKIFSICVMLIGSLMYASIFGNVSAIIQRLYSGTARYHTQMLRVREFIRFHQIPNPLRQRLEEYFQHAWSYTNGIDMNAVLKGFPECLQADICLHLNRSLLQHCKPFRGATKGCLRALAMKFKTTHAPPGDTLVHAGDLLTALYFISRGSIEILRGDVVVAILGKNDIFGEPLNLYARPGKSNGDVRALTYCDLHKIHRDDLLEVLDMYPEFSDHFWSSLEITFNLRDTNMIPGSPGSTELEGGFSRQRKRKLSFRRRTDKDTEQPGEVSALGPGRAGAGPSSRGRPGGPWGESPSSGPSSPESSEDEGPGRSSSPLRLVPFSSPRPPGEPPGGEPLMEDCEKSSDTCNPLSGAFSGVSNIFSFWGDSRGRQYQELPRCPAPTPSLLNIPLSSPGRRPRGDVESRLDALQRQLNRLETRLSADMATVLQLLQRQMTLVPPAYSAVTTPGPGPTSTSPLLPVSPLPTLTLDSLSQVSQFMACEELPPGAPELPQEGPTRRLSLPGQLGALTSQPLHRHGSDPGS

SMILES	hERG current change (%, negative = inhibition) at 10uM
CCOc1ccc(C(c2nnnn2C(C)(C)C)N2CCN(C(=O)c3ccco3)CC2)cc1 (stereo not drawn)	-69.3%
CC(C)CCN1CCN(Cc2cccs2)CC1CCO (stereo not drawn)	-10.7%
COc1ccc(N2CCN(C(=O)CCc3ccccc3)CC2)cc1	-9.27%
C1CCC(n2nnnc2CN2CCCC2)CC1	-1.31%
COc1cccc(NC(=O)NCCc2ccc(Cl)cc2)c1	9.47%
O=C(NC1CCCCC1)N(Cc1nc2ccccc2c(=O)[nH]1)C1CCCCC1	2.79%
Cc1ccccc1NS(=O)(=O)c1cc(OCC(N)=O)c(C)cc1Cl	5.68%
COc1cc(C(=S)N2CCOCC2)ccc1O	29.3%
Cc1sc2ncnc(SCC(=O)N3CCCC3)c2c1C	2.1%
CC(C)CCN1CCN(Cc2ccc(C#CCCO)cc2)CC1CCO (stereo not drawn)	-6.37%
COc1ccccc1C(CC(=O)Nc1ccc(C)c(C)c1)c1ccc(OC(C)C)cc1 (stereo not drawn)	10.2%
Cc1cc(C(=O)NNC(=O)c2cccc([N+](=O)[O-])c2)n[nH]1	18.9%
COCCNc1nnc(SCC(=O)Nc2cc(-c3ccccc3)nn2-c2ccccc2)s1	-50.9%
O=CN1CCN(CC(O)Cn2c3ccccc3c3ccccc32)CC1 (stereo not drawn)	-23.6%
CC(=O)c1cn(CC(=O)Nc2ccccc2F)c2ccccc12	2.54%
c1ccc(-n2nnnc2Oc2ccc(-n3ccnc3)cc2)cc1	-54%
CC(C)(C)c1ccc(C(CC(=O)O)NC(=O)C23CC4CC(CC(C4)C2)C3)cc1 (stereo not drawn)	17.7%
O=C(O)C1Cc2ccccc2N2CCCC12 (stereo not drawn)	20%
COc1ccccc1/C=C/C(=O)NCC(=O)N1CCC(N(C)C2CCCC2)CC1	-35%
CC(C)=CCCC(C)CN(C)CCc1ccccn1 (stereo not drawn)	-65.4%
COCCCn1c(N)c(C(=O)OC(C)COC)c2nc3ccccc3nc21 (stereo not drawn)	0.737%
CN(C)CCC#CC(O)(c1ccccc1)c1ccccc1	-32.1%

SMILES	hERG current change (%, negative = inhibition) at 10uM
CCCn1cc(CN2CCCC(C(=O)c3cccc(OC)c3)C2)c(C)n1 (stereo not drawn)	-51%
CC(C)C(=O)Nc1ccc2c(c1)C(=O)NC2=O	14.3%
O=C(CCN1CCN(S(=O)(=O)c2ccc(Cl)cc2)CC1)Nc1ccccc1F	-6.18%
COC(C)(C)[C@H](O)COc1c2ccoc2cc2oc(=O)ccc12	11.2%
CCOC(=O)N1CCN(c2c(N3CC=C(c4ccccc4)CC3)c(=O)c2=O)CC1	-51.9%
CN1CCc2c(n(CC(O)CNCc3ccccc3)c3ccccc23)C1=O.Cl (stereo not drawn)	-52.8%
COc1cccc2sc(N(CCCN(C)C)C(=O)c3ccc(S(=O)(=O)N4CCCc5ccccc54)cc3)nc12.Cl	-68.3%
CCOC(=O)c1cnc2c(C)cc(Cl)cc2c1N1CCN(C)CC1.Cl	-19.6%
O=C(/C=C/c1ccc(Cl)cc1)NCCCN1CCOCC1	-71%
Cc1cc(C)nc(NC2=NCC(=O)N2CCc2c[nH]c3ccccc23)n1	-2.13%
Cc1ccc(CNCC(O)(c2ccc(F)cc2)c2ccc(F)cc2)cc1	-56.4%
O=C1/C(=C2\C(=O)N(Cc3ccc(F)cc3)c3ccccc32)SC(=S)N1CCS(=O)(=O)O	4.31%
CC(C)(C)NC(=O)C(=O)NNC(=O)COc1ccc(Br)cc1	5.23%
COC(=O)c1sc(NC(=O)CSc2nnc(Cn3nnc4ccccc43)n2C)nc1C	23.9%
CC(C)Cn1c(SCC(=O)N2CCOCC2)nc2ccccc2c1=O	-5.9%
CCN(CC)CCN(C(=O)c1ccc(N2C(=O)CCC2=O)cc1)c1nc2cc3c(cc2s1)OCO3.Cl	-44.6%
Cc1ccc(-n2c(SCC(=O)N/N=C/c3c(C)nn(-c4ccccc4)c3C)nc3ccccc3c2=O)cc1	-7.33%
O=C1N=C(N2CCCC2)S/C1=C\c1ccccc1	15.2%
CN(CC(=O)O/N=C(\N)c1cccc([N+](=O)[O-])c1)S(=O)(=O)c1ccccc1	-24.4%
CCc1ccc(-c2nc(CN3CCC(C(=O)NCCN(CC)c4ccccc4)CC3)c(C)o2)cc1	-69.5%
CC(C)COC(=O)N1CC(O)CC1C(=O)O (stereo not drawn)	25.3%
O=C(Nn1cnnc1)c1ccc(Br)s1	13.9%

SMILES	hERG current change (%, negative = inhibition) at 10uM
CC(C(=O)Nc1cccc(S(=O)(=O)N2CCOCC2)c1)N1CCN(C/C=C/c2ccccc2)CC1 (stereo not drawn)	-75%
COc1ccc(N2CCN(C(=O)C3CCN(C(=O)c4cccc(Cl)c4)CC3)CC2)cc1	-29.8%
CCc1cccc(C)c1NC(=O)CN(C)Cc1ccccc1F.O=C(O)C(=O)O	-23.8%
CCOc1ccc(NC(=O)CCN2CCN(c3ccccc3OC)CC2)cc1	-33.8%
CCC(c1nnnn1Cc1cccs1)N1CCN(C2CCCC2)CC1.Cl (stereo not drawn)	-22.3%
O=C(Nc1ccc(F)cc1F)c1cc2ncc(CCCl)cn2n1	-12.3%
Cc1ccc(C)c2c1cc(C)c1nnc(SCC(=O)c3cccs3)n12	-61.5%
O/N=C/c1ccc(OCc2ccccc2F)c(Cl)c1	2.95%
O=C(COc1ccccc1)N1CCN(C(=O)c2cccs2)CC1	-13.4%
CCc1nn(CC(=O)NCCCN(C)Cc2ccccc2)c(=O)c2cc3sc(C)cc3n12	-69.9%
Cc1sc2ncn(CC(=O)N3CCN(c4ccccn4)CC3)c(=O)c2c1S(=O)(=O)N1CCCCC1	-36.7%
COC(CNC(=O)C1CCCN1C(=O)OCc1ccccc1)OC (stereo not drawn)	5.41%
O=C(CN1CCN(C(=O)c2c(F)cccc2F)CC1)Nc1ccccc1F	-11.3%
CC(OC(=O)c1cccc(-n2cnnn2)c1)C(=O)Nc1cccc(Cl)c1 (stereo not drawn)	-2.88%
CN(C)CCC(O)(c1ccccc1)c1ccccc1.Cl	-20.2%
Cc1ccc(C2=C(CC(=O)O)C(=O)CC2)cc1	12.1%
O=C(C1CCCN1S(=O)(=O)c1cccc2cccnc12)N1CCc2ccccc2C1 (stereo not drawn)	-57.5%
CCC(C)(C)n1nnnc1C(c1ccc(OC)c(OC)c1)N1CCN(c2ccccc2)CC1 (stereo not drawn)	-39.5%
CCOc1ccccc1Nc1nc(N)nc(CN(C)C2CCCCC2)n1	-76.1%
COc1ccc(Oc2nccc(OC)c2C#N)cc1	-0.188%
COc1ccc(C(CC(=O)N2CCCC(C)C2)c2c(OC)cc(OC)c3c(-c4ccccc4)cc(=O)oc23)cc1 (stereo not drawn)	8.57%
N#Cc1ccc(C2=CC(=O)C[C@H](c3ccc4c(c3)OCO4)C2)cc1	-70%

SMILES	hERG current change (%, negative = inhibition) at 10uM
O=C1NC2(CCCCC2)C(=O)N1/N=C/c1ccc(O)cc1O	-16.7%
Cn1c(SCc2ccc(C#N)cc2)nnc1-c1ccccc1	-29%
Cn1c(=O)c2c(nc(N/N=C/c3ccncc3)n2Cc2ccccc2)n(C)c1=O	-28.8%
Fc1ccc(NC(=S)N2CCCC2)cc1	-1.37%
COc1ccc(OC)c(CNC(=O)C2CCCN(c3ncnc4c3nc3n4CCCCC3)C2)c1 (stereo not drawn)	-59%
COc1ccc2nc(C)cc(C(=O)O)c2c1	0.7%
Cc1nccn1Cc1ccccc1	25.1%
O=S(=O)(c1ccc2c(c1)OCCO2)N1CCN(Cc2ccc3c(c2)OCO3)CC1	3.98%
O=[N+]([O-])c1cc(CN2CCC(O)CC2)ccc1Cl	9.08%
Cc1ccccc1C(=O)O/N=C1\CCS(=O)(=O)c2sccc21	8.17%
C=C1c2ccc(C)cc2NC(=O)N1c1ccccc1	-1.2%
O=C(C1CCN(Cc2ccc(F)cc2)CC1)N1CCN(C/C=C/c2ccccc2)CC1.O=C(O)C(=O)O	-63.6%
Cc1cc(=O)oc2cc(OCC(=O)N3C[C@H]4C[C@@H](C3)c3cccc(=O)n3C4)ccc12	1.52%
CCc1cc(=O)oc2cc(OCC(=O)N3C[C@H]4C[C@@H](C3)c3cccc(=O)n3C4)ccc12	8.87%
N#Cc1ccc(C23CC4(C2)[C@H](CN(Cc2ccc(C(F)(F)F)cc2)[C@@H]4c2ccccc2)C3c2ccccc2)cc1 (stereo partly drawn)	13.5%
CCN(c1ccccc1)S(=O)(=O)c1ccc(C(=O)N(CCCN(C)C)c2nc3cc4c(cc3s2)OCO4)cc1.Cl	-57.4%
Cc1nn(-c2ccccc2)c(N2CCCC2)c1/C=N/NC(=O)c1cc(-c2ccccc2)nc2ccccc12	13.3%
CC1CCc2[nH]c3ccc(C(=O)N(C)CC(=O)Nc4ccccc4C(F)(F)F)cc3c2C1 (stereo not drawn)	4.13%
Cc1cccc(CN2CCC(CNC(=O)C3CCCN(S(=O)(=O)c4cnc[nH]4)C3)CC2)c1 (stereo not drawn)	-1.13%
Cc1c(C(N)=O)sc(N)c1C(=O)OC(C)C	9.72%
Cc1ccc(CNC(=O)c2cc3c(-c4ccc(Cl)cc4)nn(C)c3s2)o1	-8.27%
